# Target: T1, ETS1 (UniProt P14921)
# T1 sequence: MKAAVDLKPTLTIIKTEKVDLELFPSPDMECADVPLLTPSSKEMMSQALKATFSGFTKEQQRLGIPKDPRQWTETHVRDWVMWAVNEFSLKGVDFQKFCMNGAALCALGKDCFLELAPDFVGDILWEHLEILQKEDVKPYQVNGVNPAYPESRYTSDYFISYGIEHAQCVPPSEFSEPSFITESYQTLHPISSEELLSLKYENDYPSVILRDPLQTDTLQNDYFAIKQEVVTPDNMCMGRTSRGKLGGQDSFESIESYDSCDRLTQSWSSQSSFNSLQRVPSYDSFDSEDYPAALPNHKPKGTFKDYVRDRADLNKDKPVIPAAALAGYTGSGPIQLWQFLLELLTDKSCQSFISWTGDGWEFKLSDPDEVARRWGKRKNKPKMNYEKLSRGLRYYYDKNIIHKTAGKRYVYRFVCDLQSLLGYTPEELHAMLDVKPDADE
# Assay: ETS1 binding intensity (PBM fluorescence) in presence of RUNX1, normalised to ETS1-only experiment (arbitrary fluorescence units); higher = stronger binding
# Conditions: ETS1 concentration 1 nM; RUNX1 concentration 25 nM
# 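Throughout, for RUNX1 binding intensity (PBM fluorescence) in presence of ETS1, normalised to RUNX1-only experiment: Full-length recombinant human ETS1 or RUNX1 bound to double-stranded 36-bp genomic probes on microarrays, detected by protein-specific primary antibody and Alexa488 secondary, spot fluorescence as median of four replicate spots.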
row,Sequence,ETS1 binding intensity
1,CCGGCAGGAAGTTAGCATGGGCGGACCACACGGGGG,1530
2,CGAAACGCGTTCCCCGGAAACCGCGCCCGGCTCCGA,3230
3,TGACTTCCTCCTCTTCACTAACAGAAACCTCAATTT,526
4,AGGGCATAAACAGGATGTGGTGTTGGATGAAACCTT,7490
5,GGGGCAGGAAGTGGAGGTTTGAAGTGGTTTAGAGTA,2310
6,TCTGTTCTTCCTTTTCCTGTGCGGTGTGCCCCAAAC,722
7,AGAACAGCAGGAAATAAATACCCACCTCAGGACTGC,1050
8,CTGCTGCTTTTAGGATGTGGTTTTATTATTGTCGGG,4960
9,AAGAACCTAGAGGATGTGTGGTTTTATGTGCAGGGT,1830
10,TATCACATCCTGCCGGACAAAAAGGCCAAACCACCT,473
11,TTTCCACTTCCTGTTCTACTTGTGGCTACTGACTCA,2890

# Target: RUNX1 (UniProt Q01196)
# Sequence (Q01196 whole entry): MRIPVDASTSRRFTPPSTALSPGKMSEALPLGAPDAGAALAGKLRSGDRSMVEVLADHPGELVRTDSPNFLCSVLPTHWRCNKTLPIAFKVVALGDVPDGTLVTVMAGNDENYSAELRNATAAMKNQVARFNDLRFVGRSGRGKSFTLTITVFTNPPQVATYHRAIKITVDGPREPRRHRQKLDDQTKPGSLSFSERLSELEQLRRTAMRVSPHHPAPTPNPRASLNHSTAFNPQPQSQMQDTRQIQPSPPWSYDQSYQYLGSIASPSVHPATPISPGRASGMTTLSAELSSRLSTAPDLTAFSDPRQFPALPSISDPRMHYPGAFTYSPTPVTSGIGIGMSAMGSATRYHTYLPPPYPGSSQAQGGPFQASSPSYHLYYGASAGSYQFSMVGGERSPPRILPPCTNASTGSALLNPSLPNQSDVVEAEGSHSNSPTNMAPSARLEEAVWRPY
# Assay: RUNX1 binding intensity (PBM fluorescence) in presence of ETS1, normalised to RUNX1-only experiment (arbitrary fluorescence units); higher = stronger binding
# Conditions: RUNX1 concentration 2 nM; ETS1 concentration 25 nM
# Protocol: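 Cooperative gcPBM on 36-bp genomic probes with neighbouring ETS1 and RUNX1 sites. Recombinant human RUNX1 (2 nM) was incubated alone or with ETS1 (25 nM) and detected with anti-RUNX1 antibody plus Alexa488 secondary. Values are medians over 4 replicate spots; the RUNX1+ETS1 data were normalised to the RUNX1-only data. The probes sit in constant array flanks that are not printed.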
row,Sequence,RUNX1 binding intensity
1,GGACTGCGTTTCCGGACACTGCGGGTGCCGGTAGCC,1450
2,GAAGCCCAACAGGATGCCGAGTAACCACCCACTGAA,924
3,TTACACAACAGGAAACTATGTTTAGCGGTTAATCCA,1580
4,CTCGTGCGTCACTTCCGCCCCGCAGACCCGCCCACT,2420
5,TTCAGGTGACTTCCGGCCGGACCGCTGAGGACGCGG,1630
6,AAAGGCGGAAGGGGGGCAGGGAACCCACAAAACAGA,857
7,AAACAGGAAATCACAGCAGCGTTGCGGAGTGGAGCA,883
8,CTTGCCACACTTCCTCTTGTTTTGAACCACTATATT,4740
9,ACCAACCGGAAGTGATCGTGTTGTGGCCGAAGGAGG,1590
10,AGGACGGGCGGAAGTGGCTGCGGTGGATGGTGGGAG,3180
11,CGGTGGCTTCCGGCCCATGGCGGTGGTTGGTGACTC,1840
12,CTGACAGTTACTTCCTGTCTTTGTGGGCGATTGTGA,2390
13,CCAGGCGGAAGCGGCCGGGAGTAGCGCTGCGGTTGG,1610
14,GAGGCAGGCGGATGTCAGTGTGGTTAGAGCACAGTG,1960
15,GGCTCGGCAAACATCCGGCTCCGCGGTGGAACGGGA,1580
16,GATGCTTGTTCAGGATGCGGTTTCTTGCAGCAAGTT,5090
17,CCATTCACGGGCTTCCGCGGTGTCCCCACCCCCTAA,1160
18,TCCCCACATCCTTTAAAACGATGAGATAACCACATG,2960
19,CCTTTCCGCGAGACCTTCCGCGGTTATCCAGCGAGT,1510
20,AGGCCGCTTCCTCCCACATGAAACCGCAGGCTTCGG,10900

row,Sequence,RUNX1 binding intensity
1,AACAGTCACATCCGGGGCCGAGAGGAACCGCGAACG,1740
2,GGCTGGCCTAGGAACTTCCGCCACAAGTCCCGCCCC,1390
3,CCGGGTAGGATCCGGTTGCCTTTCTGCGGTGGAGGA,1480
4,CCTCCCGACCGGAAGCCCCGCCACAGAGCGGGTTGT,2420
5,AGCTGAGAGCCTGCCGGAAGCCACAGCTTCTTCTCG,1200
6,ACCGGGTGCTGAGGAGGAAGTGGTTGCTATAACCCC,1120
7,CCGGCAGGAAGTTAGCATGGGCGGACCACACGGGGG,1590
8,GGCTTTCCGTTCAAGGATCTTTTTGCGGTCTTTGTC,3270
9,CGAAACGCGTTCCCCGGAAACCGCGCCCGGCTCCGA,1090
10,TGACTTCCTCCTCTTCACTAACAGAAACCTCAATTT,2570
11,AGGGCATAAACAGGATGTGGTGTTGGATGAAACCTT,1360
12,GGGGCAGGAAGTGGAGGTTTGAAGTGGTTTAGAGTA,1350
13,TCTGTTCTTCCTTTTCCTGTGCGGTGTGCCCCAAAC,2810
14,AGAACAGCAGGAAATAAATACCCACCTCAGGACTGC,887
15,CTGCTGCTTTTAGGATGTGGTTTTATTATTGTCGGG,1340
16,AAGAACCTAGAGGATGTGTGGTTTTATGTGCAGGGT,1150
17,AATTGAGACAGGAAATGTTGGTTTGTGGTCAGGCAC,3130
18,TATCACATCCTGCCGGACAAAAAGGCCAAACCACCT,1850
19,TTTCCACTTCCTGTTCTACTTGTGGCTACTGACTCA,3380
20,ATTCCTAGAGAGGAAATGCGGGCTCAGGGTGTCGGC,897

# From the supplement of paper PMC10681739
